A selection: hits, their analogues and other compounds. The true share with any hit is near 14%.
USP30 block = inhibitors of human USP30 deubiquitinase; Ubiquitin carboxyl-terminal hydrolase 30 (Homo sapiens), Q70CQ3; purified USP30, Ub-rhodamine cleavage fluorescence; inhibition, % at 25 µM; 47,000 tested, 5.3% active
USP8 block = inhibitors of human USP8 deubiquitinase | AID 1645853, 2021 | purified USP8, Ub-rhodamine cleavage fluorescence, 30 min | Ubiquitin carboxyl-terminal hydrolase 8 (Homo sapiens), P40818 | inhibition, % at 20 µM | 47,000 tested, 4.2% active
USP10 inh = inhibitors of human USP10 deubiquitinase. inhibition, % at 20 µM. Ubiquitin carboxyl-terminal hydrolase 10 (Homo sapiens), Q14694. 47,000 tested, 1.1% active. AID 1645856, 2021. purified USP10, Ub-rhodamine fluorescence, 60 min
Target sequence (Q14694 whole entry, looked up): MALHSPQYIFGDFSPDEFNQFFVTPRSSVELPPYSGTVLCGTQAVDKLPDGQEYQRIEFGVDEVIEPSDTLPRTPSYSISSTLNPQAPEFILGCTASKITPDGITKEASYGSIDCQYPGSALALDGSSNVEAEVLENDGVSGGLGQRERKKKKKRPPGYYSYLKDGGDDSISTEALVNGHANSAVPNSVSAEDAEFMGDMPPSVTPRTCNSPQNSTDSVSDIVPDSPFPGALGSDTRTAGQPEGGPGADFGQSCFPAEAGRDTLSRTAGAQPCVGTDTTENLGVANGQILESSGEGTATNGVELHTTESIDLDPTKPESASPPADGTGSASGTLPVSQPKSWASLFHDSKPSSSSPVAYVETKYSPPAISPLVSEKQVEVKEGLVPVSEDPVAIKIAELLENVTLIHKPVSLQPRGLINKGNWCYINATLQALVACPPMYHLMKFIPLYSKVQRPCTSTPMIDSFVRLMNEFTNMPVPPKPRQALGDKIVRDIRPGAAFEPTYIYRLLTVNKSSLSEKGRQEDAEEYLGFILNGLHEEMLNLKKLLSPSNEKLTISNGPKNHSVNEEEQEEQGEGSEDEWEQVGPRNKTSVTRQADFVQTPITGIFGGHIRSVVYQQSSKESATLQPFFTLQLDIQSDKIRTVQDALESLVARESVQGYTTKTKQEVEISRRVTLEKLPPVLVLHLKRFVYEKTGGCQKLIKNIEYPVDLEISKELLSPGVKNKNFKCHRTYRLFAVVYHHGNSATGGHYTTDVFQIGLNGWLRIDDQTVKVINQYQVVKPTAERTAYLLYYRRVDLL
USP28 block = inhibitors of human USP28 deubiquitinase; Ubiquitin carboxyl-terminal hydrolase 28 (Homo sapiens), Q96RU2; purified USP28, Ub-rhodamine cleavage fluorescence, 30 min; inhibition, % at 25 µM; 47,000 tested, 3% active
USP17 inh = inhibitors of human USP17 deubiquitinase. purified USP17, Ub-rhodamine cleavage fluorescence, 3 h. inhibition, % at 50 µM. 47,000 tested, 6.5% active. AID 1645855, 2021
Large screens that a line does not name were inactive. Rule as the data show it: active = inhibition above about 30%; inactive = the rest.

COc1ccc(OC)c(NC(=O)c2nc(C3CCC3)oc2C)c1	USP30 block 31
Cc1cn2c(=O)cc(COc3cccc(C(F)(F)F)c3)nc2s1	none
CC1(C)Cc2cccc(OCc3ccc(C(=O)NCc4ccncc4)cc3)c2O1	none
c1ccc(-c2cc(NCc3cccnc3)n3nc(-c4cccnc4)nc3n2)cc1	none
CN(C)CCN1C(=O)C(O)=C(C(=O)c2cc3ccccc3o2)C1c1cccnc1 (centres undefined)	none
COC(=O)c1ccc(N2CCN(C(=O)c3ccccc3)CC2)c(NC(=O)COc2ccccc2Cl)c1	USP30 block 33, USP17 inh 39
Cc1cc(C(=O)Nc2ccc3nc(N4CCN(c5ncccn5)CC4)cc(C)c3c2)ccc1[N+](=O)[O-]	USP17 inh 73
Cc1nn(C)c(C)c1C1CCCN1C(=O)CCc1nc(C(C)C)no1 (centres undefined)	none
O=S(=O)(C1CC1)N1C[C@H](OCc2cccnc2)[C@H]2OCCC[C@H]21	none
Cc1ccc(Cl)cc1N(Cc1ccc(C(=O)N2CCOCC2)cc1)S(=O)(=O)c1ccccc1	USP30 block 50 (no result: USP17 inh)
CC(Oc1ccccc1)C(=O)Nc1cccc(-c2noc(C3CC3)n2)c1 (centres undefined)	none
COc1cccc(CNc2cc(C(C)C)nc3nc(-c4cccnc4)nn23)c1	USP17 inh 35
O=C(O)C1CCC1C(=O)N1CCN(c2ccc(C(F)(F)F)cn2)CC1 (centres undefined)	none
CC1(C)CC(NC(=O)c2nc(-c3ccc(F)cc3)no2)CC(C)(C)N1	USP30 block 33.9
O=C(O)C1=CC(/C=C/c2ccccc2)n2ncc(C(=O)Nc3ccc(F)cc3)c2N1 (centres undefined)	USP8 block 41
NS(=O)(=O)c1ccc(NC(=O)COC(=O)c2sc3cc(F)ccc3c2Cl)cc1	USP30 block 41, USP8 block 37, USP28 block 34
C=C(C)[C@@H]1CC[C@]2(C(=O)O)CC[C@]3(C)[C@H](CC[C@@H]4[C@@]5(C)CC[C@H](O)C(C)(C)[C@@H]5CC[C@]43C)[C@@H]12	USP17 inh 31
CC1=C(c2ccc(C)c(C)c2)S(=O)(=O)NC1=NCC(=O)NCCc1ccc(C)cc1	USP30 block 69, USP28 block 32
Cc1cc(NCC(=O)Nc2cccc(F)c2)n2nc(-c3cccnc3)nc2n1	none
COc1ccccc1NC(=O)c1nc(-c2cn(-c3ccc(F)cc3)nn2)no1	USP8 block 57 (no result: USP17 inh)
O=C1CC(O)C(O)c2cccc(O)c21 (centres undefined)	USP8 block 76, USP28 block 34, USP17 inh 90
COc1ccc2c(CNCCC3=CCCCC3)c(C(=O)O)n(Cc3ccc(F)cc3)c2c1	none
O=C(CCCc1nnc2c(=O)n(-c3cccc(F)c3)ccn12)NCc1ccc(Cl)cc1	USP17 inh 35
NC(=O)C(OC(=O)CSc1ccccc1)c1ccccc1 (centres undefined)	USP30 block 32.0
Cc1ccc(NC(=O)Cn2c(=O)n(-c3ccc(CC(=O)NCc4ccco4)cc3)c(=O)c3sccc32)c(C)c1	USP10 inh 44, USP17 inh 69 (no result: USP30 block, USP28 block)
CC1CCc2c(sc3nc(CCC(=O)NCc4ccc5c(c4)OCO5)[nH]c(=O)c23)C1 (centres undefined)	USP8 block 45.1
O=C(O)c1cccc(NC(=O)C(Sc2cccc(NC(=O)c3cccc(Cl)c3)c2)c2ccccc2)c1 (centres undefined)	USP10 inh 46.0, USP17 inh 41.6
CCOC(=O)N1CCC(NC(=O)c2cnn3c(-c4ccccc4)ccnc23)CC1	USP30 block 39.6, USP17 inh 32.0
Cc1ccc(NC2=NC(c3ccco3)n3c(nc(C)cc3=O)N2)c(C)c1 (centres undefined)	USP30 block 62, USP17 inh 40
O=C1CCN(C(=O)COc2ccc(Cl)cc2)c2ccccc2N1	none
O=C([C@@H]1CCCN1C1=NS(=O)(=O)c2ccccc21)N1CCN(c2ccccc2)CC1	none
Cc1cnc(C(=O)N2CC[C@H]3NC(=O)c4ccccc4OCC/C=C/C[C@H]3C2)cn1	none
CCn1c(=N)n(CCOc2ccc(F)cc2)c2ccccc21	USP30 block 39, USP28 block 97
O=C(CCCCn1c(=O)[nH]c2ccccc2c1=O)Nc1cccc(Cl)c1	USP8 block 81, USP17 inh 80
CC1(C)COCN1C(=O)c1cc2c(=O)n3ccccc3nc2n1Cc1ccccc1	none
COc1ccc(OCc2nc(-c3ccc(N4CCCCCC4)nc3)no2)cc1	USP8 block 44
CN1C(=O)COc2cc(-c3noc(C(=O)NC4CCCCC4)n3)ccc21	USP30 block 31
Cc1ccc(S(=O)(=O)[C@H]2CS(=O)(=O)C[C@@H]2NCCc2ccccc2F)cc1	none
Cc1cc(N2CCN(c3ncccn3)CC2)nc2ccc(NC(=O)Cn3nc([N+](=O)[O-])c(Br)c3C)cc12	USP30 block 68, USP10 inh 33, USP28 block 42, USP17 inh 64
CCCCc1nc2sc3c(SCC(=O)Nc4ccc(C)cc4)ncnc3c2c2c1CCC2	none
COc1ccc(CNC(=O)[C@H](C)N2C(=O)N3CCc4c([nH]c5ccc(OC)cc45)[C@@]3(C)C2=O)cc1	USP28 block 32.7, USP17 inh 50.2
CN1CCN(c2ccc3ccc(C(=O)NCCc4ccncc4)cn23)CC1	none
Cc1cccc(N2CCN(C(=O)Cn3cc(-c4ccccc4)oc3=O)CC2)c1	none
O=C(Nc1ccc(F)cc1F)c1cccc(S(=O)(=O)N2CCCCC2)c1	none
O=C1NCCCCCN1C(=O)c1ccccc1	none
CC(Oc1ccc(F)cc1)C(=O)Nc1ccc2nsnc2c1 (centres undefined)	USP8 block 83, USP17 inh 34
COc1ccc(OC)c(S(=O)(=O)N2CCN(Cc3nnnn3-c3ccccc3)CC2)c1	none
O=S(=O)(c1ccccc1Cl)N1CCN(CCOc2ccccc2)CC1	none
CCC(=O)Nc1nc2cc(NC(=O)c3cc(OC)c(OC)c(OC)c3)ccc2s1	none
CCN1CC2(CC1=O)CN(C(=O)C(C)C)CCN(S(=O)(=O)Cc1ccccc1)C2 (centres undefined)	none
COc1ccccc1/C=C/C(=O)Nc1nc2n(n1)C(c1ccc(Cl)cc1)CC(=O)N2 (centres undefined)	USP30 block 38.8, USP17 inh 43.9
CN1CC(=O)N(C2CCCNC2)Cc2c(NC3CCOCC3)ncnc21 (centres undefined)	none
COC(=O)CSc1nc2ccccc2c(=N)n1-c1ccc(Cl)cc1	none
